The record followed here is paper PMC5540273 (PLoS ONE, 2017).
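Note: KINOMEscan kinase panel screen.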

For the test, the system named is MYLK. The settings on record: concentration: 1 μM, replicates: in singlicate; n = 1.
With `O=C(O)C(F)(F)F.O=C(O)C(F)(F)F.O=c1[nH]ccc2nc(N[C@@H]3CCCNC3)nc(Nc3ccc(S(=O)(=O)N4CCOCC4)cc3)c12` [GSK2177277], the “%Inh” value amounted to 96.9%.

In the case of `COc1cc(Nc2nccc(N3CCC(NC(=O)c4cc5ccccc5s4)C3)n2)cc(OC)c1OC` (stereo not shown) [GSK1379760], the “%Inh” value came out at 0%.

In the case of `CN1CCN(Cc2cccc(-c3ccc4c(Nc5ccc(Oc6ccccc6)cc5)ccnc4c3)c2)CC1` [GW578342], the “%Inh” value is 13%.

For `Fc1ccc(-c2ncn(C3CCNCC3)c2-c2ccnc(Oc3ccc(-c4ccccc4)cc3)n2)cc1` [SB-245391], the “%Inh” value came out at 16%.

Consider `Cc1ccc(S(=O)(=O)Nc2ccc(Nc3nccc(Nc4cccc5[nH]ncc45)n3)cc2)cc1` [GSK581271], for which the “%Inh” value is 0%.

Take `COC(=O)Nc1nc2ccc(Oc3ccc(NC(=O)Nc4cc(C(F)(F)F)ccc4F)cc3)cc2n1C.Cl` [GW692089]: the “%Inh” value is recorded as 0%.

With `O=C(Nc1n[nH]c2nc(-c3ccc(O)cc3)ccc12)C1CC1` [SB-710363], the “%Inh” value is 35%.

`CNC(=O)c1ccccc1Nc1nc(Nc2ccc(N3CCOCC3)cc2)ncc1Cl.Cl` [GSK1576028]: the “%Inh” value stood at 94%.

For `Cl.NC(=O)c1cccc(Nc2nccc(Nc3ccc(Oc4c(Cl)cccc4Cl)c(Cl)c3)n2)c1` [GW659009], the “%Inh” value stood at 0%.

Take `COc1cc(Nc2nccc(-c3c(-c4cccc(NC(=O)c5c(F)cccc5F)c4)nn4ccccc34)n2)cc(OC)c1OC` [GSK323521]: the “%Inh” value was 8%.

With `Cn1cc(-c2ccc3c(c2)CCN3C(=O)Cc2cccc(F)c2)c2c(N)ncnc21` [GSK2603358], the “%Inh” value is 18%.

Regarding `Cc1cccc(Nc2nc(N[C@H]3CCNC3)ncc2C(N)=O)c1.Cl` [GSK2197149], the “%Inh” value is recorded as 16%.

Regarding `c1ccc(-c2n[nH]cc2Nc2ccnc3ccccc23)nc1` [GW694077], the “%Inh” value came to 22%.

Consider `CN(C)Cc1ccc(-c2ccc3c(Nc4ccc(Oc5ccccn5)cc4)ccnc3c2)o1` [GW567148], for which the “%Inh” value came out at 4%.

For the compound `CCS(=O)(=O)c1ccc(OC)c(Nc2nccc(-c3c(-c4cccc(NC(=O)c5c(F)cccc5F)c4)nn4ncccc34)n2)c1` [GSK326180], the “%Inh” value was found to be 17%.

In the case of `COc1cccc(C2=C(Nc3ccc(Cl)c(C(=O)O)c3)C(=O)NC2=O)c1` [SB-390769], the “%Inh” value came to 100%.

Regarding `COc1cccc(NC(=O)NC2CCN(c3ccnc(Nc4cc(OC)c(OC)c(OC)c4)n3)C2)c1` (stereo not shown) [GSK1379763], the “%Inh” value was 17%.

Turning to `Cc1ccc(C)c(NC(=O)NC2CCN(c3ccnc(Nc4ccc(F)cc4)n3)C2)c1` (stereo not shown) [GSK1379720], the “%Inh” value was found to be 2%.

As to `Cc1ccc(F)c(C(=O)Nc2cccc(-c3nn4ccccc4c3-c3ccnc(Nc4cccc(F)c4)n3)c2)c1F` [GSK361061], the “%Inh” value was found to be 33%.

On to `Cc1occc1-c1ncc(OC[C@@H](N)Cc2c[nH]c3ccccc23)cc1-c1ccc2[nH]nc(C)c2c1.O=C(O)C(F)(F)F` [GSK682037], for which the “%Inh” value is 29%.

On to `COc1ccc(Nc2nccc(N3CCC(NC(=O)Nc4cccc(OC)c4)C3)n2)cc1` (stereo not shown) [GSK1379742], for which the “%Inh” value is 2%.

As for `CC(=O)N1CCN(c2ccc(Nc3nccc(-c4sc(C(C)C)nc4-c4cccc(NS(=O)(=O)c5cccc(Cl)c5)c4)n3)cn2)CC1` [GSK1660437], the “%Inh” value worked out at 7%.

For `Nc1ncnc2c1nc(-c1ccccc1)n2-c1ccccc1` [SKF-97293], the “%Inh” value came out at 32%.

As for `O=C(NC1CCN(c2ccnc(Nc3ccc(F)cc3)n2)C1)c1cc2ccccc2s1` (stereo not shown) [GSK1379716], the “%Inh” value amounted to 36%.

In the case of `COc1cccc(C(=O)Nc2cccc(Oc3ccc4nc(NC(=O)C5CC5)cn4n3)c2)c1`, the “%Inh” value is recorded as 33%.

For `Cl.Cl.NCC(C(=O)Nc1cc(Br)c(-c2ccnc3[nH]ccc23)s1)c1ccccc1` (stereo not shown) [GSK1269851], the “%Inh” value was determined as 37%.

Consider `Cn1cc(-c2ccc3c(c2)CCN3C(=O)Cc2cccc(Cl)c2)c2c(N)ncnc21` [GSK2606590], for which the “%Inh” value amounted to 8%.

For the compound `COc1cc(Nc2ncc3c(C)nc(-c4cc5ccccc5[nH]4)n3n2)cc(OC)c1OC` [GW869516], the “%Inh” value is 0%.

As for `O=C(Nc1cccc(-c2nn3ccccc3c2-c2ccnc(Nc3cccc(F)c3)n2)c1)c1c(F)ccc(F)c1Cl` [GSK357952], the “%Inh” value was determined as 5%.

For the compound `C[C@@H](Oc1cc(-n2cnc3cc(-c4ccnc(NCCS(C)(=O)=O)c4)ccc32)sc1C(N)=O)c1ccccc1Cl` [GSK907232], the “%Inh” value worked out at 10%.

With `COc1cccc(-c2ccc3c(NC(=O)C4CC4)n[nH]c3n2)c1` [SB-710903], the “%Inh” value was found to be 11%.

In the case of `Cc1ccc(C(=O)N2CC[C@@H](O)C2)cc1-n1c(C)cc(OCc2ccc(F)cc2F)c(Br)c1=O`, the “%Inh” value is listed as 0%.

`Cl.c1ccc(-c2ccc3c(Nc4ccc5[nH]ccc5c4)ccnc3c2)nc1` [GW440138]: the “%Inh” value came out at 13%.

In the case of `CCc1ccc(-c2ccc3c(c2)-c2c(cnn2C)S(=O)(=O)N3C)cc1`, the “%Inh” value was determined as 0%.

As to `COc1ccc(Nc2nccc(NCCNC(=O)c3cc4ccccc4s3)n2)cc1` [GSK1379896], the “%Inh” value was 18%.

On to `Nc1ncc(-c2ccc3nccc(-c4ccncc4)c3c2)cc1S(=O)(=O)N1CCOCC1` [GSK1627798], for which the “%Inh” value was found to be 20%.

For the compound `O=C(Nc1n[nH]c2cc(-c3ccoc3)ccc12)C1CC1` [SB-738481], the “%Inh” value was 29%.
